Measured values as given in ChEMBL document CHEMBL3988442, “University of Dundee, Small-Polar-MMV Screening Library” (2021).
Among all 48,000 compounds or so, about 13,000 (27%) showed an effect of 50% or more. The list shows a part of the results.

System: Wolbachia pipientis
Experiment: Anti-Wolbachia Cell-Based Screen
Type: functional
Design: scale not given: in the data most compounds retested in dose-response had high values
Conditions: 5 µM

SMILES | Percent Effect [%]
CCN1CCNC(=O)C12CCN(C(=O)Cc1ccsc1)CC2 | 113.3
O=C(NC[C@H]1Cn2c(-c3ccccc3)cnc2CO1)C1CCOCC1 | -9.795
O=C(NCC1CCS(=O)(=O)C1)Nc1ccccn1 (configuration not stated) | 11.69
Cc1cc(CN2CCOC(CN(C)C)C2)no1 (configuration not stated) | -11.72
O=C(NCC1CC(=O)N(CCc2ccccc2)C1)c1c(F)cccc1F (configuration not stated) | -5.982
CCOc1c(CNCCCn2ccnc2)cc(Cl)cc1OC.Cl.Cl | 2.415
O=C(c1ccccn1)N1CCc2ncnc(N3CCOCC3)c2CC1 | -1.06
Cc1cnc(N2CCC3(CC2)CC(NC(=O)C(C)C)CO3)nc1 (configuration not stated) | -15.93
Cc1ccc(CNc2cc(N3CCCC3CO)ncn2)s1 (configuration not stated) | 116.3
Cc1cc(C)c(CNC(=O)N2CCC(N3CCNC3=O)CC2)c(C)c1 | -1.308
c1cncc(N2CCC(c3ccncc3)CC2)c1 | 81.68
N#CC1(C(=O)N2CCN(Cc3ccon3)CC2)CCC1 | -11.71
Cn1cc(CN2CCN(Cc3nccn3C)CC2)cn1 | -17.17
Cc1cc(C2CCCN(CCS(=O)(=O)c3ccccc3)C2)n[nH]1 (configuration not stated) | 111.9
c1cnc(-c2nc(CN3CCOC(Cn4cncn4)C3)cs2)nc1 (configuration not stated) | 0
CSCc1nc(CNC(=O)C2CCCN(CC(N)=O)C2)cs1 (configuration not stated) | -6.144
O=C(NCc1nc(C2CCCCC2)no1)C1CC(=O)N(C2CC2)C1 (configuration not stated) | -21.27
CC(C)(C)n1ncc2c(=O)[nH]c(N3CCN(CCO)CC3)nc21 | 1.466
Cc1cnc(CNC(=O)NCCOc2ncccc2Cl)s1 | 0.4061
O=C(C1CC1)N1C[C@H]2CCCN(S(=O)(=O)c3ccc4c(c3)CCC4)[C@H]2C1 | 109.7
Cc1nccn1-c1cncc(C2CCCN2Cc2ccccc2)n1 (configuration not stated) | 97.46
Cc1ccc(CN2CC[C@H]3[C@H]2CCN3S(=O)(=O)C2CC2)cc1.O=C(O)C(F)(F)F | -0.5114
Cc1ccccc1-c1noc(CN2CCC(N3CCNC3=O)CC2)n1 | 89.22
CCOCCn1c(=O)n(Cc2ccc(F)cc2)c2ncc(C(=O)O)cc21 | 0.5283
COCCNC(=O)CN1CC=C(n2c(C)nc(=O)c3ccccc32)CC1 | 80.87
Cc1ncc(CNCC(=O)NC2CCCCC2)n1-c1ccccc1 | -6.194

SMILES | Percent Effect [%]
O=C(NCCSCc1ccc(Br)s1)C1CCCN(c2cnccn2)C1 (configuration not stated) | 1.609
Cc1cnn(CC(C)NCc2ccc(OCc3ccncc3)cc2)c1 (configuration not stated) | 2.463
Cc1oc(-c2ccsc2)nc1CN1CC[C@@H]2CCCC[C@H]2C1 | 16.57
COc1ccccc1OCCNC(=O)N1CCC(n2cncn2)CC1 | 92.74
CN(Cc1cc(=O)c(O)co1)C1CCN(c2ccc(F)cc2)CC1 | -14.07
COCCNC(=O)NCCc1cccc(OC)c1O | -1.079
CN1CCC2(Cc3ccccc3CN(C(=O)Cc3cccc(Cl)c3)C2)C1 (configuration not stated) | 135.8
c1cnn(Cc2nnc3n2CCCN(c2nccs2)C3)c1 | -8.945
Cn1nc(C2CCCN(C(=O)Cc3ccsc3)C2)c2nccnc21 (configuration not stated) | -16.9
COCC1CN(c2ccc3c(Cl)ccnc3c2F)CCO1 (configuration not stated) | -23.97
O=C(O)C(F)(F)F.c1ccc(OCc2nnn3c2CN(c2ncccn2)CCC3)nc1 | -15.4
CC(=O)c1cccc(S(=O)(=O)N2CCC(c3noc(C)n3)CC2)c1 | -3.648
Cc1cc(C(=O)N2C[C@@H](C(=O)O)[C@H](c3ccccc3C)C2)c(C)o1 | -7.74
O=C(O)C(F)(F)F.O=C(O)c1c(-c2cncnc2)ncc2c1CCN(CC1CCOC1)C2 (configuration not stated) | 114.1
Cc1c(C(=O)N2CCCC2c2cnn(C)c2)cnn1-c1ccccc1 (configuration not stated) | 112.8
CN(C)c1ccccc1C(=O)N1CCOC2(CNCCOC2)C1 (configuration not stated) | -52.05
CC1CN(c2ncccc2C(=O)N[C@@H]2CCCc3ccccc32)CCN1 (some centres not stated) | 127.7
Cc1cccc(NC(=O)c2cncc(C3CCNCC3)n2)n1 | 105
CNc1cc(C)nc(C2CN(Cc3ccc(C)nc3)CCO2)c1 (configuration not stated) | -3.28
Cc1nc(COCC2CNCc3nccn3C2)cs1 (configuration not stated) | 1.667
Cn1cccc1C(=O)N1CCCN(CCCc2ccccc2)CC1 | 5.768
CNc1snc(C)c1C(=O)N1CCCC(n2ccnc2C(C)C)C1 (configuration not stated) | 1.946
CN(C)c1cc(CNC(=O)c2cc(Cl)ccn2)ccn1 | 157.2
O=C(c1cc(C2CC2)[nH]n1)N1CCN(Cc2ccsc2)CC1 | -9.211
COc1cc(N2CCC3(CC2)CN(S(C)(=O)=O)c2ccccc23)ncn1 | 110.7
Cc1nc(NS(=O)(=O)c2cc(Br)ccc2C)no1 | -15.2

SMILES | Percent Effect [%]
CS(=O)(=O)c1ccc2c(c1)N(C(=O)Cc1ccc(F)cc1)CCC2 | 9.452
COCCN(Cc1cccs1)c1nc(CCN)nc2ccccc12 | 106.1
Cc1cc(C(=O)N2CCc3c(nc(-c4ccncc4)[nH]c3=O)C2)no1 | -7.817
Cc1cc(CN2CCN(C(=O)C3CCC3)[C@@H]3CS(=O)(=O)C[C@@H]32)ccc1F | -7.739
CCOC(=O)N1CCC(C(=O)c2cc(F)ccc2F)CC1 | -8.485
Cc1c(C)c(C)c2[nH]c(-c3cn(C4CCNCC4)nn3)nc2c1C | 5.399
O=C1CC2(CCCCC2)C(=O)N1CC(O)COCc1ccccc1F (configuration not stated) | -27.41
O=C(NCc1cnc2n1CCN(Cc1cccs1)C2)c1ccno1.O=C(O)C(F)(F)F | -34.76
CCNc1ncc(C(=O)N[C@H]2CC[C@H](n3cnnc3)CC2)cn1 | -5.329
O=C(CCc1nc(Cl)n[nH]1)N1C[C@@H](CN2CCCCCC2)[C@@H](CO)C1 | 5.284
Cc1nn(C)c(C)c1OCC(=O)NCc1cccc(C(=O)O)c1 | 4.585
Cc1cc(-c2noc(C3CCS(=O)(=O)C3)n2)ccc1F (configuration not stated) | -6.108
CCOc1ccccc1C(CC(=O)N(C)c1ccccc1)NC(C)=O (configuration not stated) | 3.437
COc1ccccc1C1(C(=O)N2CCN(CC(C)O)CC2)CC1 (configuration not stated) | -12.51
CCc1ccc(CNc2cc(-c3ccoc3C)nn2CCO)o1 | -16.42
COc1ccc(CN2CC(O)CN(C(=O)C3CCC3)CC2=O)cc1 (configuration not stated) | 125.6
CN(C)S(=O)(=O)N1CCCC1CC(=O)c1cccs1 (configuration not stated) | -13.45
Cc1ccc(S(=O)(=O)N2CC[C@@H]3C[C@H](NC(=O)c4n[nH]cc4Cl)[C@@H]32)cc1 | 97.43
CCNS(=O)(=O)c1ccc(C)c(C(=O)N(CCC#N)Cc2ccco2)c1 | -4.86
Cc1cccc(CN2CC3(CCN(C(N)=O)CC3)OCC2=O)n1 | 101.1
CCCn1cc(Cl)c(C(=O)N2C[C@H]3C[C@H](OC)C[C@H]3C2)n1 | 128.4
CN(C(=O)NC1CC1)C1CCN(c2ccc(Cl)cc2)CC1 | 95.01
Cc1cc(C)cc(C(C)NC(=O)c2ccc(CS(C)(=O)=O)o2)c1 (configuration not stated) | -2.298
O=C(NCCCn1cccn1)C1COCC(=O)N1Cc1ccccc1 (configuration not stated) | -30.45
O=C(Cc1cn2ccsc2n1)N1CCOCC(O)(CN2CCCC2)C1 (configuration not stated) | 4.067
CNc1cc(-c2ccncc2)ncn1 | 104.2

SMILES | Percent Effect [%]
NC(=O)c1cccc(NC(=O)CSc2ccc3c(c2)CCC3)c1 | 10.83
CCCN(CC(=O)NC)C(=O)c1ccc(-c2nc(C)cs2)cc1 | 92.57
Cc1ccc(-c2cc(CNC(=O)N3CCOC(C)C3)on2)cc1 (configuration not stated) | -4.045
O=C(O)[C@]12CCCN(Cc3ccncc3)[C@@H]1CCN(c1cnccn1)C2 | 15.13
CCc1c(C)nc2n(c1=O)CC(C(=O)Nc1sccc1C(=O)OC)CS2 (configuration not stated) | 119.9
CNC(=O)[C@@H](c1ccccc1)N1CCC[C@H]1C(=O)NCc1cccnc1.Cl.Cl | -3.423
O=C(O)C(F)(F)F.O=C(c1ccccc1F)N1CCCn2c(CN3CCCCC3)nnc2C1 | 18.71
O=C(CCSc1ccccc1)NCCn1nc2ccccn2c1=O | 3.117
Cc1ccc(N2CCCC(N3CCC(CO)CC3)C2=O)cc1 (configuration not stated) | -5.905
CC1CN(c2ncccc2C(=O)Nc2cccc3c2CCCC3)CCN1 (configuration not stated) | 121.2
CCc1noc(CN(Cc2ccc3c(c2)OCO3)C2CCCC2)n1 | 130.5
O=S(=O)(Cc1ccccc1)NCC1CCN(c2cnccn2)CC1 | -2.116
COCCCSc1ccc(NCc2ccc(C)cn2)cc1 | -7.055
CNc1nc(CNC(=O)Nc2cccc(-c3nnco3)c2)cs1 | -5.762
CCN(c1ccc(C(=O)N2CCCC2c2cnn(C)c2)cn1)C(C)C (configuration not stated) | 103.8
CC(=O)Nc1nc(C(=O)NC(C)c2ccc3c(c2)OCCO3)cs1 (configuration not stated) | 7.281
CC(C)n1cc(C(=O)NCCCc2csc(N)n2)cn1 | -8.171
COCCSc1ccc(-n2cccn2)nn1 | 0.3938
OC1(CN2CCCC2)CCCN(Cc2cnc(-c3ccccc3)nc2)C1 (configuration not stated) | 1.78
Cc1nc([C@@H]2C[C@H]3CN(Cc4scnc4C)C[C@H]3O2)no1 | -8.778
CC(C)c1nnc2n1CCN(C(=O)c1cnc(C3CC3)s1)C2 | -14.42
O=C(NN1CCCc2ccccc21)c1c[nH]c(=O)[nH]1 | -8.796
CCc1ccc(NC(=O)C2OC(c3cccs3)=NN2C(C)=O)cc1 (configuration not stated) | 3.495
c1ccc(-c2nnc(CNCC3CCCN3c3cccnn3)o2)cc1 (configuration not stated) | -18.66
